# Experimental data published in ChEMBL document CHEMBL2218924, “A broad activity screen in support of a chemogenomic map for kinase signalling research and drug discovery” (Biochem J, 2013).
# How the values were obtained:
# [1] = biological target: T1, Serine/threonine-protein kinase TBK1 (Homo sapiens) (UniProt Q9UHD2); details: at 10 µM
# T1 sequence (whole entry): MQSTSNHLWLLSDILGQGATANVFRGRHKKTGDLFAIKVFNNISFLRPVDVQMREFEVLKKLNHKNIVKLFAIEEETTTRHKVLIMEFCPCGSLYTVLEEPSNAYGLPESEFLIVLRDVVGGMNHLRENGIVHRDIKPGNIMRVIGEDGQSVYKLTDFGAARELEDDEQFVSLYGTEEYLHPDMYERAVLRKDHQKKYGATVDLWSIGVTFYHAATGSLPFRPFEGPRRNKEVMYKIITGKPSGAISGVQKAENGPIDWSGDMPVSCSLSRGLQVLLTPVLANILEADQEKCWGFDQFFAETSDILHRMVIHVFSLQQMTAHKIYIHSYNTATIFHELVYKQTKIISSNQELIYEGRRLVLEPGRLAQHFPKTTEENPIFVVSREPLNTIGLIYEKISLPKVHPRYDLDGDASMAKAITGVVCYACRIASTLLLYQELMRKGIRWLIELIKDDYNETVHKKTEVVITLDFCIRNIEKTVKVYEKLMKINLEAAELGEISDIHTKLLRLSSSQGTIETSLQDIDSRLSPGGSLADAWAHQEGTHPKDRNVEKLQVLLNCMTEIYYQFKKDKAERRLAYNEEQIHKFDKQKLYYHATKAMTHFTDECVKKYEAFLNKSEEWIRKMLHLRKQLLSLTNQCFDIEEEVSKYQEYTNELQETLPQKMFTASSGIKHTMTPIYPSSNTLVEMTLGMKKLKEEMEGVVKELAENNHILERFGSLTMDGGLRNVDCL
# [2] = biological target: T2, TGF-beta receptor type-1 (Homo sapiens) (UniProt P36897); details: at 1 µM
# T2 sequence (whole entry): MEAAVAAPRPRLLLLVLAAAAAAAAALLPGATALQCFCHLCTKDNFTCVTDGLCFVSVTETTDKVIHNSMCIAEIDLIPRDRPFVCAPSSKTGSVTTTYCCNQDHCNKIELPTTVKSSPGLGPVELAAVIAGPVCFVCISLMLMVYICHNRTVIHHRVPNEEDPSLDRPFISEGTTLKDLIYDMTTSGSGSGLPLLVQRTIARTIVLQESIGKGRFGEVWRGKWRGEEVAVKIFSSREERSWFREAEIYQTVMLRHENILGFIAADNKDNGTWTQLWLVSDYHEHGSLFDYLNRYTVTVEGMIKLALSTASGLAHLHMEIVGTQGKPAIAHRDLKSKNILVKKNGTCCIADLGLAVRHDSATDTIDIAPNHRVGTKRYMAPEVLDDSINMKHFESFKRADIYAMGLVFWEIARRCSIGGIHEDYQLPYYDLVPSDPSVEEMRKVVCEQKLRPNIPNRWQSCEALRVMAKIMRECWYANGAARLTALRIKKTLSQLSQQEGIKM
# [3] = biological target: T2, TGF-beta receptor type-1 (Homo sapiens); details: at 10 µM
# [4] = biological target: Insulin-like growth factor 1 receptor (Homo sapiens) (UniProt P08069); details: at 1 µM
# Chain of Insulin-like growth factor 1 receptor (Homo sapiens) (P08069 31-736 limits assumed): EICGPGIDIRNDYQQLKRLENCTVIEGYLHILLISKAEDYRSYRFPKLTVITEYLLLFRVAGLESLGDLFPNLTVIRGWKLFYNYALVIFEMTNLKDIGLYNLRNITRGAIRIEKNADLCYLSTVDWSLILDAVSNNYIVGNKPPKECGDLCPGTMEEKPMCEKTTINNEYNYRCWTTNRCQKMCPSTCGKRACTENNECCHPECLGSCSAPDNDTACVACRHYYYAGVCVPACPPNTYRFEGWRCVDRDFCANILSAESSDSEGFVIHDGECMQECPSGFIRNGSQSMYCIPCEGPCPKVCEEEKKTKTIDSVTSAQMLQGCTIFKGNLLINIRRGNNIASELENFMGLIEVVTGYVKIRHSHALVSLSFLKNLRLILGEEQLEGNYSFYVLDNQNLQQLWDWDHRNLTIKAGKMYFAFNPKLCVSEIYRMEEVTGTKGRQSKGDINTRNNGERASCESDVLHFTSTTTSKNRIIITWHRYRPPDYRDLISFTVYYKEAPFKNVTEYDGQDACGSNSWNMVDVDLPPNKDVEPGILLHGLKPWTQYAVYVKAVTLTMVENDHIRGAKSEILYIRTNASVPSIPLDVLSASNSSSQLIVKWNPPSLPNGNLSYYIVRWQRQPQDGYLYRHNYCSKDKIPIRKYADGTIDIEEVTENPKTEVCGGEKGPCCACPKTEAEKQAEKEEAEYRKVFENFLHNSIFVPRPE
# Chain of Insulin-like growth factor 1 receptor (Homo sapiens) (P08069 741-1367 limits assumed): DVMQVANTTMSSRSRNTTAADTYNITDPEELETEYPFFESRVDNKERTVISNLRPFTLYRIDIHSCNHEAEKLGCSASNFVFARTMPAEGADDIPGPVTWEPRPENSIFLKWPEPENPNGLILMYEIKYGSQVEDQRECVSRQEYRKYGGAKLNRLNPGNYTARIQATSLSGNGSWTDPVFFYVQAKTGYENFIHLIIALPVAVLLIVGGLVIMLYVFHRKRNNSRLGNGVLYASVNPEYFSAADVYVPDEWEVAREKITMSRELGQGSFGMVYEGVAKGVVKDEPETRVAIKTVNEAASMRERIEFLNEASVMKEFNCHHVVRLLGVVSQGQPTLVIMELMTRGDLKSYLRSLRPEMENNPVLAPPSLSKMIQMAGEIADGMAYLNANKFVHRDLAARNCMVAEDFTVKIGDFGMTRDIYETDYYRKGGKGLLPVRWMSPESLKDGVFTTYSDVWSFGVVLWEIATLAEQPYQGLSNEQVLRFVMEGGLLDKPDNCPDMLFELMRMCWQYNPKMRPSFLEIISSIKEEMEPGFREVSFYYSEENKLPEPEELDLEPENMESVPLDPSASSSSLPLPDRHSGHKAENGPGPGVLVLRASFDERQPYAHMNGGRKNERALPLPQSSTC
# [5] = biological target: Insulin-like growth factor 1 receptor (Homo sapiens) (UniProt P08069); details: at 10 µM
# [6] = biological target: T3, Inhibitor of nuclear factor kappa-B kinase subunit alpha (Homo sapiens) (UniProt O15111); details: at 1 µM
# T3 sequence (whole entry): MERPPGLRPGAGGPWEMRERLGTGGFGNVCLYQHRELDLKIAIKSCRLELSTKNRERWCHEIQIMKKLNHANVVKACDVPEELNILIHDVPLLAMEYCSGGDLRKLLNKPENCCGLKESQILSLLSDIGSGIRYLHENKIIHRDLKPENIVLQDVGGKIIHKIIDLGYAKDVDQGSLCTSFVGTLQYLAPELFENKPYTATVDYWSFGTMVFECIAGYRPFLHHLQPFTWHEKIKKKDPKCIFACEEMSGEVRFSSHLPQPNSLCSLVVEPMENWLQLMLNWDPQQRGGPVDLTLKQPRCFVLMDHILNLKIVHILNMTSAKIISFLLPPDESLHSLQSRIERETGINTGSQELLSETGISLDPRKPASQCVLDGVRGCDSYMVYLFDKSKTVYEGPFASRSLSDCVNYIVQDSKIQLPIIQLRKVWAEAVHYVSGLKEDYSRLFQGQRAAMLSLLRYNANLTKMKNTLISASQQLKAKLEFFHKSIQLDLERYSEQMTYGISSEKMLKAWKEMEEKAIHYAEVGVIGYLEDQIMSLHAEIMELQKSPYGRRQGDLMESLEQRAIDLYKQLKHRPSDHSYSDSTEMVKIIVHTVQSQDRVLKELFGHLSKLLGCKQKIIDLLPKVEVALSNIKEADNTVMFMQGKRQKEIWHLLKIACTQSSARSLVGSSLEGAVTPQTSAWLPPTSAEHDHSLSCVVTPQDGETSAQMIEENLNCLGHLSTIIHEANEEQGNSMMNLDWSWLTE
# [7] = biological target: T3, Inhibitor of nuclear factor kappa-B kinase subunit alpha (Homo sapiens); details: at 10 µM
# [8] = biological target: T4, Inhibitor of nuclear factor kappa-B kinase subunit beta (Homo sapiens) (UniProt O14920); details: at 1 µM
# T4 sequence (whole entry): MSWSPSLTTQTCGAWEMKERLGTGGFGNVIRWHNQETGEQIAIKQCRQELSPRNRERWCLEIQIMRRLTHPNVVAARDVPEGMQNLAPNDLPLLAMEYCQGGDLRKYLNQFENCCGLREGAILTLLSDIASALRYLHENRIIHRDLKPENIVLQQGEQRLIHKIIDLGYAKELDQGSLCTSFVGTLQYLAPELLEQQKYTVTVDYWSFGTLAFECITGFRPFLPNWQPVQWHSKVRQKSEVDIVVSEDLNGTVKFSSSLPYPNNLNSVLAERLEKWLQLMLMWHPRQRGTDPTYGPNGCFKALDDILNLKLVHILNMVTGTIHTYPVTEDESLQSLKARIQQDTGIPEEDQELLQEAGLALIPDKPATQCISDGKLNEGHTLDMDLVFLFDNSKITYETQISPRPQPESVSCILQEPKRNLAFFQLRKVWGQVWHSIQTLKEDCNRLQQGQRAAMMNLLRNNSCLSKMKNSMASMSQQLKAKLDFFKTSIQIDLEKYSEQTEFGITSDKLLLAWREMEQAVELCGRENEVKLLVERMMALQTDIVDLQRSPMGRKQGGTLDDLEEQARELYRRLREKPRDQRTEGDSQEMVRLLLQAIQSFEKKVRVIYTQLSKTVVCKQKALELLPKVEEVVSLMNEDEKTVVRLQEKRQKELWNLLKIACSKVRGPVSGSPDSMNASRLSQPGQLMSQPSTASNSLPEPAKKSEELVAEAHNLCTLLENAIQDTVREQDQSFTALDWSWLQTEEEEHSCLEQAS
# [9] = biological target: T4, Inhibitor of nuclear factor kappa-B kinase subunit beta (Homo sapiens); details: at 10 µM
# [10] = biological target: Insulin receptor (Homo sapiens) (UniProt P06213); details: at 1 µM
# Chain of Insulin receptor (Homo sapiens) (P06213 28-758 limits assumed): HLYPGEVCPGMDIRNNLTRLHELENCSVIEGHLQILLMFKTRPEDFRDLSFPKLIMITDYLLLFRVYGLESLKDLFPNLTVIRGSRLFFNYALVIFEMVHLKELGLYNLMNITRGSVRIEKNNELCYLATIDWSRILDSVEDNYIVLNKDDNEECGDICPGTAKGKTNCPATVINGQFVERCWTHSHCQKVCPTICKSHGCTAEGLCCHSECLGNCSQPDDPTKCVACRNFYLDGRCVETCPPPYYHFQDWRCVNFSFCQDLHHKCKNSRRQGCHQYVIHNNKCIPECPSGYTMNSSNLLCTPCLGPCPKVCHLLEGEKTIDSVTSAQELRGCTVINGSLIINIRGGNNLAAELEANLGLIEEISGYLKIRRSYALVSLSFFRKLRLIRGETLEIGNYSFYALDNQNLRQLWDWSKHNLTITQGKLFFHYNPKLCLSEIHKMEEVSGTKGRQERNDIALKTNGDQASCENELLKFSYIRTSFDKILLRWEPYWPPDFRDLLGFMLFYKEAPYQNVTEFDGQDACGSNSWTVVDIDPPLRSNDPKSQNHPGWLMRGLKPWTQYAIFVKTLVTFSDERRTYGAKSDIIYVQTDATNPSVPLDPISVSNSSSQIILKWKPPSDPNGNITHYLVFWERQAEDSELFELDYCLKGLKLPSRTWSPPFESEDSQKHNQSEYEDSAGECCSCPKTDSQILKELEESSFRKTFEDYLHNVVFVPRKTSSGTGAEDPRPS
# Chain of Insulin receptor (Homo sapiens) (P06213 763-1382 limits assumed): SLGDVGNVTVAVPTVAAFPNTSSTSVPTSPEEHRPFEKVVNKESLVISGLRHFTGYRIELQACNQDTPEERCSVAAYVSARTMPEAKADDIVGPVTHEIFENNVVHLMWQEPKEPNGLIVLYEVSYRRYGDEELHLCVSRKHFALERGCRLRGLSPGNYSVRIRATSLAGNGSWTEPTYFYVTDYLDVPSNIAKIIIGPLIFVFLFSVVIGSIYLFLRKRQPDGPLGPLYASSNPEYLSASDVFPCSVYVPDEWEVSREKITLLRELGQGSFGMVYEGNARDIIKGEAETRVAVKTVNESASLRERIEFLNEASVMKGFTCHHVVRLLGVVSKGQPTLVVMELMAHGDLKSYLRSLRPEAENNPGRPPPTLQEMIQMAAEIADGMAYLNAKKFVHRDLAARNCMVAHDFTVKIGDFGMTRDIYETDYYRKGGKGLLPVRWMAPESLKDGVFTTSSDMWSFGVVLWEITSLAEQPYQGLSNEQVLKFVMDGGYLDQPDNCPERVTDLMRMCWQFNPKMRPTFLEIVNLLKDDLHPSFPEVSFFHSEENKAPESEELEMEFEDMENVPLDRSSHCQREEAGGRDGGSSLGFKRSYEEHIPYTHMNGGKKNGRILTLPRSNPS
compound,measurement,setting,value
COc1cccc(-c2cc(=O)c3ccccc3o2)c1N,residual activity,[1],95%
same,residual activity,[2],104%
same,residual activity,[3],93%
same,residual activity,[4],93%
same,residual activity,[5],97%
same,residual activity,[6],105%
same,residual activity,[7],97%
same,residual activity,[8],125%
same,residual activity,[9],109%
same,residual activity,[10],109%
